Test results: PubChem BioAssay AID1159580 (chemical genetic matrix, 2015)
“And” between values parts separate entries of the source, which are not always exact repeats. Equal values may be shown once. Out of some 5,500 compounds screened, about 2,000 (36%) were called active. Another 18% or so got no clear call; they are omitted. Cut-off read from the data, not from the text of the source: active = normalized growth mostly below about 0.91 (no sharp cut-off); inconclusive = no clear call, values can overlap the other calls; inactive = mostly above about 0.92. This is one part of the list.

Assay: chemical genetic growth profiling, strain panel (AID 1159580);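 note: tested at 20 µM; growth read once vehicle control cultures reached saturation at 30 °C; 1 = growth at the plate median or of vehicle wells; lower values mean less growth of the strain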
Conditions: S. cerevisiae deletion strains, growth OD

## Cc1cccc(Nc2ccccc2C(=O)O)c1C
Locus YAL013W, strain DEP1, stronger effect = lower value
  normalized growth: 0.89 (active)
Locus YAL021C, strain ccr4, stronger effect = lower value
  normalized growth: 0.934 (inactive)
Locus YAL026C, strain drs2, stronger effect = lower value
  normalized growth: 0.929 (inactive)
Locus YAL030W, strain snc1, stronger effect = lower value
  normalized growth: 0.913 (active)
Locus YBL061C, strain skt5, stronger effect = lower value
  normalized growth: 0.924 (inactive)
Locus YBR009C, strain hhf1, stronger effect = lower value
  normalized growth: 0.951 (inactive)
Locus YBR021W, strain FUR4, stronger effect = lower value
  normalized growth: 0.853 (inactive)
Locus YBR023C, strain chs3, stronger effect = lower value
  normalized growth: 0.919 (inactive)
Locus YBR171W, strain sec66, stronger effect = lower value
  normalized growth: 0.843 (active)
Locus YBR229C, strain ROT2, stronger effect = lower value
  normalized growth: 0.912 (active)
Locus YBR231C, strain swc5, stronger effect = lower value
  normalized growth: 0.915 (inactive)
Locus YBR279W, strain paf1, stronger effect = lower value
  normalized growth: 0.921 (active)
Locus YCL011C, strain gbp2, stronger effect = lower value
  normalized growth: 0.922 (inactive)
Locus YCL016C, strain dcc1, stronger effect = lower value
  normalized growth: 0.913 (active)
Locus YCL029C, strain bik1, stronger effect = lower value
  normalized growth: 0.907 (active)
Locus YCL061C, strain MRC1, stronger effect = lower value
  normalized growth: 0.894 (active)
Locus YCL069W, strain vba3, stronger effect = lower value
  normalized growth: 0.912 (active)
Locus YCR088W, strain abp1, stronger effect = lower value
  normalized growth: 0.895 (active)
Locus YDL005C, strain med2, stronger effect = lower value
  normalized growth: 0.946 (inactive)
Locus YDL035C, strain GPR1, stronger effect = lower value
  normalized growth: 0.921 (inactive)
Locus YDL040C, strain nat1, stronger effect = lower value
  normalized growth: 0.92 (active)
Locus YDL074C, strain BRE1, stronger effect = lower value
  normalized growth: 0.898 (inactive)
Locus YDL101C, strain DUN1, stronger effect = lower value
  normalized growth: 0.994 (inactive)
Locus YDL134C, strain PPH21, stronger effect = lower value
  normalized growth: 0.904 (inactive)
Locus YDL185W, strain tfp1, stronger effect = lower value
  normalized growth: 0.984 (inactive)
Locus YDL192W, strain arf1, stronger effect = lower value
  normalized growth: 0.834 (active)
Locus YDR001C, strain nth1, stronger effect = lower value
  normalized growth: 0.893 (active)
Locus YDR069C, strain doa4, stronger effect = lower value
  normalized growth: 0.988 (inactive)
Locus YDR101C, strain arx1, stronger effect = lower value
  normalized growth: 0.885 (active)
Locus YDR137W, strain rgp1, stronger effect = lower value
  normalized growth: 0.739 (active)
Locus YDR150W, strain NUM1, stronger effect = lower value
  normalized growth: 0.894 (active)
Locus YDR159W, strain sac3, stronger effect = lower value
  normalized growth: 0.898 (inactive)
Locus YDR162C, strain NBP2, stronger effect = lower value
  normalized growth: 0.806 (active)
Locus YDR195W, strain ref2
  normalized growth: 1.08 (inactive)
Locus YDR297W, strain sur2, stronger effect = lower value
  normalized growth: 0.912 (active)
Locus YDR318W, strain mcm21, stronger effect = lower value
  normalized growth: 0.882 (active)
Locus YDR334W, strain swr1, stronger effect = lower value
  normalized growth: 0.908 (inactive)
Locus YDR335W, strain msn5, stronger effect = lower value
  normalized growth: 0.923 (inactive)
Locus YDR388W, stronger effect = lower value
  normalized growth: 0.869 (active)
Locus YDR392W, strain spt3, stronger effect = lower value
  normalized growth: 0.593 (active)
Locus YDR502C, strain sam2, stronger effect = lower value
  normalized growth: 0.864 (active)
Locus YEL003W, strain gim4, stronger effect = lower value
  normalized growth: 0.937 (inactive)
Locus YEL037C, strain rad23, stronger effect = lower value
  normalized growth: 0.909 (active)
Locus YEL061C, strain CIN8 (second series), stronger effect = lower value
  normalized growth: 0.887 (active)
Locus YEL061C, strain CIN8, stronger effect = lower value
  normalized growth: 0.904 (active)
Locus YER015W, strain faa2, stronger effect = lower value
  normalized growth: 0.936 (inactive)
Locus YER016W, strain bim1, stronger effect = lower value
  normalized growth: 0.918 (active)
Locus YER110C, stronger effect = lower value
  normalized growth: 0.859 (active)
Locus YER111C, strain swi4, stronger effect = lower value
  normalized growth: 0.907 (active)
Locus YER155C, strain BEM2 (second series), stronger effect = lower value
  normalized growth: 0.904 (inactive)
Locus YER155C, strain BEM2, stronger effect = lower value
  normalized growth: 0.868 (active)
Locus YER167W, strain BCK2, stronger effect = lower value
  normalized growth: 0.867 (active)
Locus YFR010W, strain ubp6, stronger effect = lower value
  normalized growth: 0.986 (inactive)
Locus YGL078C, strain dbp3, stronger effect = lower value
  normalized growth: 0.959 (inactive)
Locus YGL086W, strain mad1, stronger effect = lower value
  normalized growth: 0.884 (active)
Locus YGL167C, strain pmr1, stronger effect = lower value
  normalized growth: 0.851 (active)
Locus YGL173C, strain kem1, stronger effect = lower value
  normalized growth: 0.911 (inactive)
Locus YGL227W, strain vid30, stronger effect = lower value
  normalized growth: 0.917 (inactive)
Locus YGL240W, strain doc1, stronger effect = lower value
  normalized growth: 0.967 (inactive)
Locus YGL248W, strain PDE1, stronger effect = lower value
  normalized growth: 0.936 (inactive)
Locus YGL253W, strain hxk2, stronger effect = lower value
  normalized growth: 0.897 (active)
Locus YGR078C, strain PAC10, stronger effect = lower value
  normalized growth: 0.897 (inactive)
Locus YGR135W, strain pre9, stronger effect = lower value
  normalized growth: 0.858 (active)
Locus YGR229C, strain SMI1, stronger effect = lower value
  normalized growth: 0.729 (active)
Locus YGR252W, strain gcn5, stronger effect = lower value
  normalized growth: 0.854 (inactive)
Locus YHR013C, strain ard1, stronger effect = lower value
  normalized growth: 0.967 (inactive)
Locus YHR027C, strain rpn1, stronger effect = lower value
  normalized growth: 0.906 (active)
Locus YHR030C, strain SLT2, stronger effect = lower value
  normalized growth: 0.907 (active) and 0.891 (inactive)
Locus YHR079C, strain IRE1 (second series), stronger effect = lower value
  normalized growth: 0.887 (active)
Locus YHR079C, strain IRE1, stronger effect = lower value
  normalized growth: 0.883 (inactive)
Locus YHR094C, strain hxt1, stronger effect = lower value
  normalized growth: 0.872 (active)
Locus YHR129C, strain ARP1, stronger effect = lower value
  normalized growth: 0.911 (active)
Locus YHR142W, strain chs7, stronger effect = lower value
  normalized growth: 0.887 (inactive)
Locus YHR200W, strain rpn10, stronger effect = lower value
  normalized growth: 0.872 (active)
Locus YIL066C, strain RNR3, stronger effect = lower value
  normalized growth: 0.915 (inactive)
Locus YIL073C, strain SPO22, stronger effect = lower value
  normalized growth: 0.905 (inactive)
Locus YIL125W, strain kgd1, stronger effect = lower value
  normalized growth: 0.985 (inactive)
Locus YIR030C, strain dcg1, stronger effect = lower value
  normalized growth: 0.863 (active)
Locus YJL092W, strain hpr5, stronger effect = lower value
  normalized growth: 0.908 (active)
Locus YJL095W, strain BCK1 (second series), stronger effect = lower value
  normalized growth: 0.918 (active)
Locus YJL095W, strain BCK1, stronger effect = lower value
  normalized growth: 0.8 (inactive) and 0.923 (inactive)
Locus YJL115W, strain asf1, stronger effect = lower value
  normalized growth: 0.908 (inactive)
Locus YJL129C, strain trk1, stronger effect = lower value
  normalized growth: 0.697 (active)
Locus YJL134W, strain LCB3, stronger effect = lower value
  normalized growth: 0.894 (active)
Locus YJL154C, strain vps35, stronger effect = lower value
  normalized growth: 0.904 (active)
Locus YJL164C, strain tpk1, stronger effect = lower value
  normalized growth: 0.948 (inactive)
Locus YJL166W, strain qcr8, stronger effect = lower value
  normalized growth: 0.929 (inactive)
Locus YJL168C, strain set2, stronger effect = lower value
  normalized growth: 0.868 (active)
Locus YJL187C, strain SWE1 (second series), stronger effect = lower value
  normalized growth: 0.932 (inactive)
Locus YJL187C, strain SWE1, stronger effect = lower value
  normalized growth: 0.922 (active)
Locus YJR043C, strain POL32, stronger effect = lower value
  normalized growth: 0.942 (inactive)
Locus YJR066W, strain TOR1, stronger effect = lower value
  normalized growth: 0.81 (active)
